HT1080NT lethal: qHTS for induction of synthetic lethality in tumor cells producing 2HG: qHTS for the HT-1080-NT fibrosarcoma cell line; HT-1080-NT fibrosarcoma viability, CellTiter-Glo ATP luminescence, 48 h; Potency, µM (highest dose often 46.1 µM), usual class: cytotoxic; 360,000 tested, 1.6% active; AID 686970, 2013;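 further: NT is the 2HG producing partner of a matched IDH1 knockdown line; nearly all actives have a fitted effect of over 55% in size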
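Luminescent CellTiter-Glo readout after 48 hours of compound exposure at 37 degrees C defined viability of HT-1080-NT cells. Activity was normalized to DMSO wells and cell-free media wells; concentration-response curves were fitted and assigned curve classes.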
DT40 TDP1 no CPT: qHTS for Inhibitors of human tyrosyl-DNA phosphodiesterase 1 (TDP1): qHTS in cells in absence of CPT; DT40 Tdp1-/- hTDP1 cells, no CPT, ATP luminescence, 48 h; Potency, µM (highest dose often 46.2 µM), hits mostly inhibitors; 420,000 tested, 15% active; further: nearly all actives have a fitted effect of over 55% in size
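Readout: luminescence from CellTiter-Glo after 30 min in the dark at RT. Cells: DT40 Tdp1-/- with stable hTDP1, 400/well. Exposure: compounds alone, ≥48 hr, 37 °C.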
KB-V1 MDR tox: qHTS assay for MDR1-selective chemotherapeutics: Primary screen using the drug-selected MDR subline cells KB-V1; KB-V1 MDR cells viability, CellTiter-Glo, 72 h; Potency, µM (top dose mostly 46.1 µM), usual class: cytotoxic; 400,000 tested, 3.4% active; further: nearly all actives have a fitted effect of over 60% in size
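Drug-selected KB-V1 cells, grown in DMEM lacking phenol red with 10% FBS, receive compound titrations; after three days at 37 degrees C, surviving cell ATP is quantified by CellTiter-Glo luminescence and responses normalized and curve-fitted.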
HT1080 IDH1KD tx: qHTS for induction of synthetic lethality in tumor cells producing 2HG: qHTS for the HT-1080-IDH1KD cell line; HT-1080 IDH1 knockdown viability, ATP luminescence, 48 h; Potency, µM (top dose mostly 46.1 µM), most hits filed as cytotoxic; AID 686971, 2013; 360,000 tested, 2% active
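Knockdown cells (IDH1KD HT-1080) received compounds 2 h after plating at 750 cells/well and were kept 48 h at 37 °C in 5% FBS RPMI. A CellTiter-Glo luminescence read gave % activity for curve fitting.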
TDP1 cell CPT: qHTS for Inhibitors of human tyrosyl-DNA phosphodiesterase 1 (TDP1): qHTS in cells in presence of CPT | chicken DT40 Tdp1-/-;hTDP1 cells + 20 nM CPT, ATP luminescence, 48 h | Potency, µM (top dose mostly 46.2 µM), usual class: inhibitors | 420,000 tested, 12% active; further: nearly all actives have a fitted effect of over 55% in size
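Cell growth measured by CellTiter-Glo luminescence after a minimum 48 h, 37 C compound exposure with 20 nM CPT in Tdp1-knockout DT40 cells stably expressing hTDP1, seeded 400/well; qHTS titration format.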
KB-3-1 cytotox: qHTS assay for MDR1-selective chemotherapeutics: Primary screen using the parental adenocarcinoma cell KB-3-1 | 400,000 tested, 1.4% active | KB-3-1 viability, CellTiter-Glo ATP luminescence, 72 h | Potency, µM (doses to about 46.1 µM), usual class: cytotoxic | AID 1347075, 2019; further: nearly all actives have a fitted effect of over 60% in size
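Luminescent ATP read-out (CellTiter-Glo) measures survival of drug-naive KB-3-1 cells after 72 h compound exposure at 37 °C. Titration series was screened from lowest to highest concentration, with DMSO vehicle plates as background controls.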
Hits are given with their value; n = inactive; u = inconclusive; x = no result given; [ ] = another dose, or the depositor's remark. Sampled rows, rich in hits. Any-hit rate of the full collection: about 19%. The call rests on the fitted dose curve; in most records, active means well fitted curve in the direction sought with a large enough effect; inconclusive means small, poorly fitted or top-dose-only effect, or another doubt; inactive means no such curve, though single readings can be large; an effect the other way counts as inactive or inconclusive.

SMILES	HT1080NT lethal	DT40 TDP1 no CPT	KB-V1 MDR tox	HT1080 IDH1KD tx	TDP1 cell CPT	KB-3-1 cytotox
CCOc1ccccc1CNC(=O)c1cccn1-c1nnc(N2CCCCC2)s1	x	u	u	x	u	n
COCC[N+]1(C)CCCCC1	n	n	n	n	n	n
Cc1ccc(N2C(=O)Nc3ccccc3S2(=O)=O)cc1Cl	n	u	n	n	n	n
COc1ccccc1N1CCN(Cc2cccc(OC)c2OC)CC1	n	n	n	n	u	n
CN1[C@@H]2CC[C@H]1CC(NC(=O)n1c(=O)[nH]c3ccccc31)C2 (some centres not stated)	x	n	x	x	n	x
Cc1ccc(N2CCN(C(=O)c3nn(C)c4c3CS(=O)(=O)c3ccccc3-4)CC2)c(C)c1	n	20.6µM	u	n	18.4µM	n
Cn1cnc([N+](=O)[O-])c1Oc1ccc2ccccc2c1	n	u	u	u	8.2µM	u
COc1ccccc1NS(=O)(=O)c1cccc(N=C2N=C(N)c3ccccc32)c1	n	23µM	n	n	n	n
ClCc1nnc(-c2cc3c(s2)CCCC3)o1	u	16µM	u	u	10µM	u
COc1ccc(C)cc1-n1nnnc1SCn1nnc2ccccc2c1=O	n	16µM	u	n	16µM	u
O=C(/C=C/c1ccccc1)c1ccccc1	16µM	n	u	21µM	15µM	n
COc1ccccc1-c1nnc(NC(=O)c2ccc(S(=O)(=O)N3CCCC3)cc2)o1	u	9.2µM	u	u	23µM	u
COc1cccc(NC(=O)CN(C)C(=O)c2ccc(N3CCCCC3)c([N+](=O)[O-])c2)c1	n	u	u	n	u	n
CCOC(=O)c1cc(-c2ccccc2)n(CCC(=O)NC(C)CC)c1C (configuration not stated)	n[9.24 µM]	n	n	n	n	n
CC(C)c1nc2c(s1)CCc1onc(-c3cccc([N+](=O)[O-])c3)c1-2	n	23µM	n	n	u	n
Cc1cc(F)ccc1S(=O)(=O)Nc1ccc2c(c1)CCCN2C(=O)c1cccs1	x	23µM	u	x	21µM	n
Cc1ccc(C(=O)COC(=O)c2cccc([N+](=O)[O-])c2)s1	n	n	u	n	n	n
COc1ccc(CC(=O)NCc2nc3cccnc3n2Cc2ccc(C)cc2)cc1	x	n	x	x	n	x
COc1ccc(NC(=O)CSc2nc(=O)n(CCN3CCOCC3)c3c2CCCC3)c(OC)c1	n	n	8.2µM	n	n	n
COc1cccc(NC(=O)N2CCc3nc(NCc4cccc(Oc5ccccc5)c4)ncc3C2)c1	u	20.6µM	u	u	10.3µM	8.2µM
Cc1cccc(-n2c(C)n[nH]c2=S)c1	n	n	n	u	n	n
COc1cc2c(=O)n(CCC(=O)NCC3CCCO3)c(=O)n(CC(=O)Nc3ccc(C)cc3C)c2cc1OC (configuration not stated)	n	n	u	n	n	n
COC(=O)c1ccc(NC(=O)Cc2coc3cc(C)ccc23)cc1	x	u	n	x	u	n
O=C(Nc1ccc2c(c1)OCCO2)C(c1ccnc2ccccc12)N1CCN(C/C=C/c2ccccc2)CC1 (configuration not stated)	u	23µM	u	15µM	u	u
Cc1cccc(NC(=O)COC(=O)c2cccc3c2C(=O)c2ccccc2C3=O)c1C	n	16µM	u	n	u	n
SMILES	HT1080NT lethal	DT40 TDP1 no CPT	KB-V1 MDR tox	HT1080 IDH1KD tx	TDP1 cell CPT	KB-3-1 cytotox
CCC(C(=O)OCC(=O)N1CCN(S(=O)(=O)c2ccc(C)cc2C)CC1)c1ccccc1 (configuration not stated)	n	u	14.6µM	n	u	n
CC(C)(C)CN1CCN(CCCc2ccccc2)C(CCO)C1 (configuration not stated)	n	u	n	n	n	n
COC(=O)c1c(NC(NC(=O)C(C)C)C(Cl)(Cl)Cl)sc2c1CCC2 (configuration not stated)	n	13µM	n	n	16µM	n
COC(=O)[C@@]1(Cc2ccc(F)cc2)[C@H]2c3cc(C(=O)N(C)C)n(C)c3C[C@H]2CN1C(=O)c1ccccc1	n	u	u	n	u	n
CCOc1ccc(CCN2C(=O)C(=O)N([C@@H](CC(C)C)CN3CCC[C@H]3CN3C(=O)C(=O)NC[C@@H]3Cc3ccc(O)cc3)C[C@@H]2CC(C)C)cc1	u	u	n	u	u	n
C=CCOc1nc2c(c(=O)n(C)c(=O)n2C)n1C	n	n	n	n	n	n
COc1cccc(NC(=O)CCc2nnc3ccc(N4CCN(c5cccc(OC)c5)CC4)nn23)c1	n	u	u	n	u	n
CCN(CC)CC(=O)Nc1ccc2c(c1)Nc1ccccc1CC2	11.2µM	15.8µM	u	u	u	u
Cc1cnc(NC(=O)C2CC(=O)N(c3cccc(Cl)c3)C2)s1 (configuration not stated)	n	5.8µM	20.6µM	n	7.31µM	u
O=C1[C@H]2CCC=C[C@H]2[C@H](c2cccc(Br)c2)N1Cc1ccccc1	n	13µM	n	n	u	n
Cn1c(=O)c2[nH]c(CN3CCN(Cc4ccccc4)CC3)nc2n(C)c1=O	n	n	n	n	n	n
Cc1cccc(NC(=O)CSc2nnc3scc(-c4ccccc4)n23)c1	x	21µM	n	x	u	n
CCCCCCCC(=O)NNC(=O)c1c(O)c2ccccc2[nH]c1=O	n	n	n	n	u	n
CCC1CCCCN1S(=O)(=O)c1ccccc1[N+](=O)[O-] (configuration not stated)	n	23µM	n	n	21µM	n
CCc1ccc(-c2c(C)sc(NC(C)=O)c2C(N)=O)cc1	n	23µM	n	n	u	n
C=CCn1c(CCn2c3ccccc3c3ccccc32)n[nH]c1=S	n	n	u	n	n	n
COc1ccc(NC(=O)CCc2nnc3ccc(N4CCN(c5cccc(OC)c5)CC4)nn23)cc1	n	15µM	n	n	u	n
COc1ccc(C2C(=O)c3ccccc3C2=O)cc1	n	n	n	n	n	n
Cc1cc(C)c(C)c(S(=O)(=O)Nc2ccccc2C(=O)NCCCN2CCOCC2)c1C	n	u	u	n	u	n
COC(=O)c1ccc(CSc2nnc(-c3c[nH]c4ccccc34)n2-c2ccccc2)cc1	n	16.4µM	n	n	20.6µM	u
CCCc1cnc(Nc2nc(C(N)Cc3ccc(C(F)(F)F)cc3)cs2)nc1 (configuration not stated)	16µM	21µM	u	u	u	u

Bioassay records: PubChem BioAssay, National Center for Advancing Translational Sciences (NCATS)
